This is an account of results in PMC5700166.

Assay [1] concerns the target T1, GST-Nv-NF-kB (Ser allele) (Nematostella vectensis, UniProt A7UNT2 2-411).
T1 sequence: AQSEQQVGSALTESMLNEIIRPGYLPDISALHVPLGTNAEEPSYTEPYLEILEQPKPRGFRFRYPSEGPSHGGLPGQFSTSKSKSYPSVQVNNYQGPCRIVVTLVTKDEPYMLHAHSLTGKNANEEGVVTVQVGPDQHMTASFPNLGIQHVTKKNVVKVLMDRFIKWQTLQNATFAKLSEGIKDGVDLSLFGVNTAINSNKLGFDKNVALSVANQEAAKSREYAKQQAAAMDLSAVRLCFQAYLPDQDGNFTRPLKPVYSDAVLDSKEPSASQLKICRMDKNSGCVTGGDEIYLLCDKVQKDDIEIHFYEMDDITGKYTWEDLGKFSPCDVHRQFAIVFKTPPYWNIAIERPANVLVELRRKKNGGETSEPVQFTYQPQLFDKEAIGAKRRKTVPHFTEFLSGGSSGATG
Briefly: protein-binding microarray (PBM); PBM: ~300 nM protein, 6 mM HEPES pH 7.8, 80 mM KCl, 0.5 mM EDTA, 0.5 mM EGTA, 6% glycerol, 35 ng/ul poly-dIdC, 1% milk, 1 h, room temperature; Ap Aiptasia and Nv Nematostella (sea anemones) / Co Capsaspora / Aq Amphimedon (sponge) / Dm Drosophila / Hu human; RHD is the Rel homology domain; high values mean tight binding. To be noted: dsDNA, one strand shown.

In the next assay the target is GST-Hu-p50 (Homo sapiens, UniProt P19838 7-356). The assay is described as above. The following applies: dsDNA, one strand shown.
Sequence of GST-Hu-p50 (P19838 7-356): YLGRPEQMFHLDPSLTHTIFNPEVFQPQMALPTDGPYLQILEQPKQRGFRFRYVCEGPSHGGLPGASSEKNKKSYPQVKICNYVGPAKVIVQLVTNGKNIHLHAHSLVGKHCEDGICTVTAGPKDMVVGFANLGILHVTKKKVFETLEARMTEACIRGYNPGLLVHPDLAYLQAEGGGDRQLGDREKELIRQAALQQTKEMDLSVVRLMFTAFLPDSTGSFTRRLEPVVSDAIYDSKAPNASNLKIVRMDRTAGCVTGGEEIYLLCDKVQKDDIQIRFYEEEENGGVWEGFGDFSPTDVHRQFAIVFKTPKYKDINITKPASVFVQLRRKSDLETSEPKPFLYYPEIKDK

“CCGATTAACATCATAAGGGGTGTTGATGTTAATCGGGTCTTGATTCGCTTGACGCTGCTG”: the binding signal in assay [1] was determined as 1.09 z-score; with GST-Hu-p50, 1.44 z-score.

Consider “CCGATTAACATCAGGGGGAAGCATGATGTTAATCGGGTCTTGATTCGCTTGACGCTGCTG”, for which the binding signal in assay [1] is 6.05 z-score; with GST-Hu-p50 it was 4.74 z-score.

Regarding “CCGATTAACATCAGGGGACGCACTGATGTTAATCGGGTCTTGATTCGCTTGACGCTGCTG”, the binding signal was 4.02 z-score in assay [1] and 4.28 z-score with GST-Hu-p50.

Take “CCGATTAACATCAGGGGGGCACCTGATGTTAATCGGGTCTTGATTCGCTTGACGCTGCTG”: the binding signal in assay [1] was found to be 2 z-score; with GST-Hu-p50, 3.33 z-score.

Take “CCGATTAACATCAGAAAATTACCTGATGTTAATCGGGTCTTGATTCGCTTGACGCTGCTG”: the binding signal in assay [1] was determined as 5.7 z-score; with GST-Hu-p50, 4.34 z-score.

As for “CCGATTAACATCAGGAATTTACCTGATGTTAATCGGGTCTTGATTCGCTTGACGCTGCTG”, the binding signal in assay [1] was determined as 4.26 z-score; with GST-Hu-p50 it was 3.27 z-score.

Regarding “CCGATTAACATCACATATACCCCTGATGTTAATCGGGTCTTGATTCGCTTGACGCTGCTG”, the binding signal in assay [1] worked out at 1.38 z-score; with GST-Hu-p50 it was 2.14 z-score.

As for “CCGATTAACATCAGAATGCCCCCTGATGTTAATCGGGTCTTGATTCGCTTGACGCTGCTG”, the binding signal in assay [1] was determined as 3.07 z-score; with GST-Hu-p50 it was 4.7 z-score.

Take “CCGATTAACATCAAGGTAATTCCTGATGTTAATCGGGTCTTGATTCGCTTGACGCTGCTG”: the values for the binding signal (in assay [1]; with GST-Hu-p50) were 3.37 z-score and 2.4 z-score, respectively.

Consider “CCGATTAACATCACTAAAATCCCTGATGTTAATCGGGTCTTGATTCGCTTGACGCTGCTG”, for which the binding signal in assay [1] was found to be 3.42 z-score; with GST-Hu-p50 it was 3.2 z-score.

In the case of “CCGATTAACATCAGAATTGCCCCTGATGTTAATCGGGTCTTGATTCGCTTGACGCTGCTG”, the binding signal in assay [1] was 2.89 z-score; in the assay with GST-Hu-p50, 4.35 z-score.

As for “CCGATTAACATCAGGGACAACCCTGATGTTAATCGGGTCTTGATTCGCTTGACGCTGCTG”, the values for the binding signal (in assay [1]; with GST-Hu-p50) were 3.39 z-score and 2.91 z-score, respectively.
